40 compounds from ChEMBL document CHEMBL3988442, “University of Dundee, Small-Polar-MMV Screening Library” (2021) can be followed below.

The assay deals with T1, Aspartate--tRNA(Asp/Asn) ligase (Mycobacterium tuberculosis (strain ATCC 25618 / H37Rv)) (UniProt P9WFW3).
T1 sequence (whole entry): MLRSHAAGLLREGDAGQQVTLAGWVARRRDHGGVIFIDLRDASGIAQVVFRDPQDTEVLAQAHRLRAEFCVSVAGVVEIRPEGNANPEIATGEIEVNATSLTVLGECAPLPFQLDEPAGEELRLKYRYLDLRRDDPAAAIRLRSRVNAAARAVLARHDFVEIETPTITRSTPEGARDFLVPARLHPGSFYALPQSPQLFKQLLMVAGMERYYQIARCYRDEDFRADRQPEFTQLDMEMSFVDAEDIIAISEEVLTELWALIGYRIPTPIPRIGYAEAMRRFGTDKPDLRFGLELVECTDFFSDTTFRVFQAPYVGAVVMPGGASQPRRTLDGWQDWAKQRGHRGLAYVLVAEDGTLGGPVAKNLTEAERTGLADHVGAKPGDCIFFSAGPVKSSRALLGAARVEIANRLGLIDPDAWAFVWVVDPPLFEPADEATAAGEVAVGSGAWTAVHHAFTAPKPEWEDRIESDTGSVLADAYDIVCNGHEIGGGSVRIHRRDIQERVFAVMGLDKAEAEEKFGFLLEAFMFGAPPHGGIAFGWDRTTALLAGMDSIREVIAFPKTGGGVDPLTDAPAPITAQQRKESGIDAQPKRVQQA
Nature of the assay: Assay for Asp RNA synthetase-1 from Mycobacterium tuberculosis. Format: functional. Set-up: scale not given: in the data most compounds retested in dose-response had high values. The note with it: 30 µM.
For `Cc1nc(C)n(CC2CCCCN2CC(=O)NC2CCOCC2)n1` (stereo not given), the Percent Effect is -4.37%. On to `CNS(=O)(=O)c1ccc(C(=O)N2CCCC(n3cccn3)C2)cc1` (stereo not given), for which the Percent Effect was 0.589%. As to `CN(CCNC(=O)Nc1ccncc1)C1CCCCC1`, the Percent Effect was 1.25%. The same measure for `Cc1nccn1C1CCCN(C(=O)c2ccc(N(C)C)nc2)C1` (stereo not given): -1.91%. The same measure for `CN(CCCc1cnn(C)c1)C(=O)C1CCOC1` (stereo not given): 5.2%; for `Cc1ccc2c(n1)N(CCn1cccn1)CCN(C(=O)NC1CC1)C2`: 0.917%. In the case of `CC(C)(C(=O)NCC(N)=O)c1ccccc1F`, the Percent Effect was -1.56%. Turning to `CN(Cc1cccc(Cl)c1)S(=O)(=O)N1CCOCC1`, the Percent Effect worked out at 2.4%.

`CCN(Cc1nc2c(cnn2C)c(=O)[nH]1)Cc1cccs1`: the Percent Effect was -1.27%. Regarding `CCNc1cc2c(nn1)CCN(C(=O)CC1CCCCC1)C2`, the Percent Effect is -7.97%. `Cc1[nH]c2ccccc2c1-c1ccnc(NC[C@H](O)CO)n1`: the Percent Effect was 0.691%. Consider `Cc1ncc(CN(C)CC2CCCN2c2cccnn2)s1` (stereo not given), for which the Percent Effect came to 3.27%. `Cc1cccc2cc(CNCCCN3CCOCC3)c(=O)[nH]c12`: the Percent Effect was found to be 0.253%. On to `Cc1nccc(CN2CCC(c3nnsc3S(C)(=O)=O)CC2)n1`, for which the Percent Effect was -0.313%. Regarding `CCc1nc(CN2CCCC(N(C)Cc3cnn(C)c3)C2)no1` (stereo not given), the Percent Effect was determined as 0.747%.

Take `Cc1cc(CN(C)C(=O)NC2CCS(=O)(=O)C2)no1` (stereo not given): the Percent Effect was -1.18%.

For the compound `Cc1ncccc1NC(=O)[C@H]1C[C@@H]2CCN(Cc3nccs3)C[C@@H]2O1`, the Percent Effect is -3.35%. In the case of `Cc1cnn(CC2CCCCN2CCn2cncn2)c1` (stereo not given), the Percent Effect is -2.34%. As to `CCCS(=O)(=O)N1CCC2(CN(c3cnn(C)c3)C(=O)CN2C)C1` (stereo not given), the Percent Effect is -0.662%. For `CCCc1cc(=O)n(CC(N)=O)c(-n2nc(C)cc2C)n1`, the Percent Effect amounted to 3.6%.

Turning to `O=C(CCc1nccs1)N1CCCC(N2CCNC2=O)C1` (stereo not given), the Percent Effect worked out at 6.01%. The figure for `CN(Cc1ccco1)C(=O)[C@H]1CSCN1C(=O)OC(C)(C)C` is -1.74%.

For the compound `Cc1nn(C)c(N(C)C)c1CNCc1ccc(OCC(N)=O)cc1`, the Percent Effect was -6.72%.

As to `CCc1cnc(N2CCC3(CC2)CN(c2cccnc2)C(=O)CO3)nc1`, the Percent Effect is 6.49%. The same measure for `CCN1CC2(CC1=O)CN(Cc1cccs1)CCN(C(=O)C(C)C)C2` (stereo not given): -0.746%; for `CC(C)c1csc(C2CCCN(C(=O)c3ccc(=O)n(C)n3)C2)n1` (stereo not given): -1.11%; for `CCOc1ccc(CNCCCn2ccnc2)cc1Br`: -5.78%. The same measure for `NC(=O)c1cccc(CC2CCN(C(=O)CCCN3CCOCC3)C2)c1` (stereo not given): 6.21%; for `Cc1cnn(CC2CCCN2Cc2nccn2C)c1` (stereo not given): 5.22%. For `COC(=O)CCc1c(C)nn(-c2nc(C)cc(=O)[nH]2)c1C`, the Percent Effect is -5.2%. In the case of `Cc1[nH]ncc1C(=O)N1CCCC(n2cncn2)C1` (stereo not given), the Percent Effect was determined as 1.7%. For `O=C(NC1CC1)[C@H]1CC[C@@H]2[C@@H](CCN2c2ncc(F)cn2)O1`, the Percent Effect is -4.13%. In the case of `Cn1cc(Br)c(=O)c(NS(=O)(=O)c2cc(F)ccc2Cl)c1`, the Percent Effect is -1.26%.

In the case of `CCOCC(O)CN1CCN(C(=O)c2ccccc2Cl)CC1` (stereo not given), the Percent Effect was -4.21%. As for `O=C(Nc1nc2c(s1)CN(S(=O)(=O)C1CC1)CC2)c1c(F)cccc1F`, the Percent Effect was -0.834%. For the compound `CC(=O)N1CCN([C@@H]2CC[C@@H](NC(=O)c3cncc(C)c3)[C@H]2O)CC1`, the Percent Effect was -1.5%. The same measure for `c1cnnc(NCC2CN(CCN3CCCCC3)CCO2)c1` (stereo not given): -4.13%. Turning to `Cc1nc(C)n(CC2CCCN(CC(=O)Nc3c(C)n[nH]c3C)C2)n1` (stereo not given), the Percent Effect was -1.34%. Turning to `NCc1cnn(-c2ccccc2C(=O)NCc2ccncc2)c1`, the Percent Effect was -3.11%.

Take `CC(C)Cc1noc(CN2CCC(NC(=O)c3cccs3)CC2)n1`: the Percent Effect was 1.37%.
